ALDH1A1 inh: qHTS Assay for Inhibitors of Aldehyde Dehydrogenase 1 (ALDH1A1); Purified ALDH1A1, NADH fluorescence, propionaldehyde substrate; Potency, µM (top dose mostly 75.3 µM), inactives show at the highest dose activity, negative = inhibition, hits mostly inhibitors; 7.3% of 220,000 active; AID 1030, 2008;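 note: potency is the fitted concentration of half-maximal effect; plate controls were no enzyme wells and a reference inhibitor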
HPGD block: qHTS Assay for Inhibitors of HPGD (15-Hydroxyprostaglandin Dehydrogenase). Potency, µM, for inactives: top-dose activity change, negative = inhibition, most hits filed as inhibitors. purified HPGD, NADH fluorescence kinetic, PGE2 substrate. 15-hydroxyprostaglandin dehydrogenase [NAD(+)] (Homo sapiens), P15428. 4.3% of 150,000 active; note: potency is the fitted concentration of half-maximal effect
Target sequence (P15428 whole entry, looked up): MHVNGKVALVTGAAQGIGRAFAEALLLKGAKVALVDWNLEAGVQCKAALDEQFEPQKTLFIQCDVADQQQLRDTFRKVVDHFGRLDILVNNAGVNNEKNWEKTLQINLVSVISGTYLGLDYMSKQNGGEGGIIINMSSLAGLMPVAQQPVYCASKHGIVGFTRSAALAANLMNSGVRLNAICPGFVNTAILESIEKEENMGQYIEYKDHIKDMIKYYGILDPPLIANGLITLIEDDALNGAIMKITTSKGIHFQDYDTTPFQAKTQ
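20 nM HPGD preincubated 15 min at room temperature with compound in 50 mM Tris-HCl pH 8, 0.01% Tween 20. Started with 1 mM NAD+ and 30 uM prostaglandin E2; NADH fluorescence (360/450 nm) read 5 times over 30-s intervals, last minus first.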
IMPase cell inh: qHTS Assay for Identifying the Cell-Membrane Permeable IMPase Inhibitors; inhibition (IP1 accumulation), % at 46.1 µM; AID 901, 2007; 120,000 tested, under 10 active; CHO-M1 cells, IP1 accumulation, HTRF TR-FRET ratio; Inositol monophosphatase 1 (Rattus norvegicus), P97697; active = well fitted curve in the direction sought with a large enough effect in the signal ratio, not every such curve was filed as active; inconclusive = small, poorly fitted or top-dose-only effect, or a change in a side signal; inactive = no such curve, though single readings can be large or run the other way; the % refers to the signal ratio;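 note: cells stimulated with carbachol in lithium chloride buffer; plate controls were DMSO basal wells for no effect and reference inhibitor wells for full effect; higher means more IMPase inhibition seen as more IP1 and lower FRET ratio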
Target sequence (P97697 whole entry, looked up): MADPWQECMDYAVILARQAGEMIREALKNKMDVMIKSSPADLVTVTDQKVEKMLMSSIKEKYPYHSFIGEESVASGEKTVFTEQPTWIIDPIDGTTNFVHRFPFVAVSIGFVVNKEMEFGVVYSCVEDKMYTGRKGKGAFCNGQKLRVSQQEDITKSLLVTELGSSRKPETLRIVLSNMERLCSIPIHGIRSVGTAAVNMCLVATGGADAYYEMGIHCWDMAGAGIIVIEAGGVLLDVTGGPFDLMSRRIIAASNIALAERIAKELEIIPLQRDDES
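CHO-M1 cells (CHO stably expressing M1 receptor), compound up to 46 uM final, stimulated with carbachol (50 uM as added) in buffer with 50mM LiCl, pH 7.4, 30 min at 37C. Cytosolic IP1 read by TR-FRET; AC50 from Hill fits.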
An asterisk follows results filed as active; ? = inconclusive; / = no result shown; [ ] = another dose, or the depositor's remark. The list is not random: actives were taken first. Their share in the collection is about 9%. Unless noted, calls come from the whole dose curve; as a rule, active = well fitted inhibition curve with a large enough effect (not every such curve was filed as active); inconclusive = small, poorly fitted or top-dose-only effect, or another doubt; inactive = no such curve, though single readings can be large or run the other way. Unless noted, % is set by controls: 0 for no effect and ±100 for the full control effect.

SMILES	ALDH1A1 inh	HPGD block	IMPase cell inh
O=[N+]([O-])c1ccc(NC(=S)N2CCc3ccccc3C2)cc1	?	-6%	/
COc1cc(OC)c(C2=NOC(C(=O)N3CCc4ccccc4C3)C2)cc1Cl (stereo unspecified)	-12%	11µM*	8
Cc1c(C(=O)NCCc2ccccc2)oc2ccc(S(=O)(=O)N3CCOCC3)cc12	-15%	-10%	4
CC(C)c1ccccc1S(=O)(=O)c1cc(N)c2ncccc2c1[N+](=O)[O-]	-7%	-17%	/
COC(=O)N1CCC[C@@]2(CCN(C(=O)Nc3cccc(C#N)c3)C2)C1	-6%	-2%	/
CN(C(=S)Nc1ccccc1)c1ccccc1	1%	-17%	/
COc1ccc(CNC(=O)CSc2cc(=O)n(C)c3ccccc23)cc1	-9%	/	/
COC(=O)c1sccc1NC(=O)CSCCc1ccccn1	10%	/	/
Cc1nnc(SCC2=C(C(=O)O)N3C(=O)[C@@H](NC(=O)Cn4cnnn4)[C@@H]3SC2)s1	5%[20.9 µM]	-9%	0[20.6 µM]
O=S(=O)(NCC(c1cccnc1)N1CCOCC1)c1ccc(Cl)cc1 (stereo unspecified)	28µM*	/	/
COC(=O)C[C@H]1c2ccccc2C2=C(C[C@@H](C)[C@H]3C(=O)N(c4ccccc4)C(=O)[C@@H]23)N1C(=O)OC	?	-4%	/
Cc1sc(NC(=O)CCC(=O)O)c(C(N)=O)c1-c1ccccc1	13µM*	14µM*	/
COc1ccccc1N(C)S(=O)(=O)c1ccc(C(=O)OCC(=O)N(C(C)C)C(C)C)cc1	-1%	/	/
COc1ccc(OCC(=O)Nc2ccccc2Cl)cc1	-8%	/	/
O=[N+]([O-])c1ccc(Sc2n[nH]c(-c3ccccc3)n2)nc1	-15%	8.9µM*	-3
COC(=O)c1ccc2nc(C)c(C)nc2c1	6%	-9%	1
CC1(C)CC(=O)C(C=NCCc2ccc(O)cc2)=C(O)C1	?	-13%	1
O=C(NCCc1c[nH]c2ccc(Cl)cc12)c1cccnc1	11%	16µM*	-1
COc1ccc(Cn2c(=O)[nH]c3cc(C(=O)NCCCN4CCCCC4)ccc3c2=O)cc1	6%	-11%	11
CC(C)Nc1nc(NC(C)C)nc(N(C#N)CCOc2ccc(Cl)cc2Cl)n1	-9%	-9%	-3
Cc1cc(C(=O)NNC(=S)Nc2ccccc2)nn1C	1%	/	/
CC(C)OC(=O)c1nn2c(C(F)(F)F)cc(-c3ccco3)nc2c1Cl	?	-18%	4
COc1cccc(CN2CCN(Cc3cc(OC)c(OC)cc3[N+](=O)[O-])CC2)c1	25µM*	2%	-7
Clc1nc(Cl)nc(NCCC2=CCCCC2)n1	-1%	/	/
Cn1ccc2c([N+](=O)[O-])cccc2c1=O	-10%	/	/
SMILES	ALDH1A1 inh	HPGD block	IMPase cell inh
O=C(Nc1ccc(S(=O)(=O)Nc2nccs2)cc1)c1ccc(S(=O)(=O)N2CCOCC2)cc1	?	2%	/
O=C(CC1NCCN(Cc2ccccc2)C1=O)Nc1ccccc1 (stereo unspecified)	3%	/	/
CN(C)C(=S)c1ccc(N(C)C)cc1	0.79µM*	/	/
O=C1CC(N2CCN(C/C=C/c3ccccc3)CC2)C(=O)N1Cc1cccs1 (stereo unspecified)	-7%	-1%	11
COc1ccc(COC(=O)N/N=C2/C[C@@H](O)[C@@H](O)[C@@H]3[C@@H]4C(=O)N(C(C)(C)C)C(=O)[C@H]4CC[C@H]23)cc1	2%[13.5 µM]	/	/
NC(=O)COc1ccc(-c2noc(COc3ccccc3[N+](=O)[O-])n2)cc1	6%	/	/
CCOC(=O)c1c(NC(=O)C2C3C=CC(C3)C2C(=O)O)sc2c1CCCC2 (stereo unspecified)	-5%	/	/
COc1ccc(-c2csc(NC(=O)CSc3nnc(Nc4ccccc4C)s3)n2)cc1	25µM*	/	/
COc1ccc(NC(=S)Nc2ccc3nc(C)c(C)nc3c2)cc1	-3%	-8%	-1
Cn1c(=O)[nH]c(=O)c2c1nc(SCCN1CCCCC1)n2CCCc1ccccc1	?	28µM*	-2
COC(=O)CC1C(=O)NCCN1C(=S)NC(=O)C(c1ccccc1)c1ccccc1 (stereo unspecified)	-8%	-2%	-4
CC(NC(=O)c1ccc(Br)cc1)c1ccccc1 (stereo unspecified)	11µM*	-6%	/
COc1cc(OC)c(NC(=O)C(=O)CC(=O)c2ccc(C)cc2C)cc1Cl	-8%	/	/
S=c1[nH]nc(COc2ccc(Cl)cc2)n1Cc1ccccc1	5%	/	/
NS(=O)(=O)c1ccc(O)c(NC(=O)c2ccc([N+](=O)[O-])o2)c1	2.5µM*	/	/
O=C(NNc1ccccc1)C(=O)NNS(=O)(=O)c1ccc(CCCl)cc1	6.3µM*	/	/
[O-]/C(=C(\C(=S)NCc1ccco1)[n+]1ccccc1)c1ccccc1Br	8%	-5%	-1
CCn1c(-c2ccc(-c3ccccc3)cc2)c[nH]c1=S	?	?	-6
O=C(NCc1ccccn1)C1CCN(S(=O)(=O)c2cccs2)CC1	-3%	/	1
CCOC(=O)c1nnn(-c2nonc2-n2cccc2)c1-c1cccc([N+](=O)[O-])c1	-11%	/	/
COc1ccc(/C(O)=C2\C(=O)C(=O)N(c3cc(C)on3)C2c2ccccc2OC)cc1C (stereo unspecified)	-28%	/	-19
O=C(Nc1ccc(N2CCOCC2)c(S(=O)(=O)Nc2ccc(Cl)cc2)c1)c1cnccn1	2µM*	/	/
Cc1ccc(OCCCCN2CCCC(C)C2)c([N+](=O)[O-])c1 (stereo unspecified)	32µM*	/	/
CCCn1c(=S)[nH]c2cc(C(=O)NCC3CCCO3)ccc2c1=O (stereo unspecified)	4%	-16%	-10
Brc1ccc(-c2nnc(-c3ccccc3Br)o2)cc1	?	?	10
SMILES	ALDH1A1 inh	HPGD block	IMPase cell inh
CC(C)Nc1nnc(SCC(=O)NCc2ccc3c(c2)OCO3)s1	18µM*	/	/
CS(=O)(=O)N(CC(=O)NCCSc1ccccn1)c1cccc2ccccc12	3%	-9%	/
CC12CCC(C(=O)N(CC3CO3)C1=O)C2(C)C (stereo unspecified)	1%	/	/
S=C(Nc1ccc(Nc2ccccc2)cc1)Nc1ccccn1	16µM*	/	/
Cc1ccc(-c2cc(C(=O)Oc3ccccc3)c3cc(C)ccc3n2)cc1	/	/	12
O=C(C1COc2ccccc2O1)N1CCCC1 (stereo unspecified)	?	13µM*	0
CC(C)CCNC(=O)c1csc2c1CCCCC2	-6%	/	/
Cc1cc(C)nc(N/C(=N\S(=O)(=O)Cc2ccccc2)Nc2ccc(F)c(Cl)c2)n1	-2%	-3%	/
COc1ccc(C(=O)Nc2cc(Cl)ccc2OC(=O)c2ccc(OC)cc2)cc1	1µM*	-8%	-2
CC1Cc2ccccc2N1C(=O)c1ccc(N2CCCC2)c([N+](=O)[O-])c1 (stereo unspecified)	13µM*	-20%	-9
O=C1c2ccccc2C(=O)N1CCCCN(C(=O)c1cc([N+](=O)[O-])cc([N+](=O)[O-])c1)c1ccc(Cl)cc1	1.4µM*	-7%	/
COc1cccc(N2CCN(c3ccc(S(=O)(=O)N4CCCC4)cc3)CC2)c1	-3%	-17%	2
CCC1=Nc2cc(C(=O)NC3CCCC3)ccc2Sc2ccc(Cl)cc21	/	/	7
CCC(=O)c1ccccc1OCCCN1C(=O)NC(C)(C)C1=O	10µM*	-11%	4
CC(C)N(Cc1nnc(-c2ccccc2Cl)o1)C(=O)c1cccc(C#N)c1	6.3µM*	-1%	8
C/C(N)=C(/C#N)C(=O)CSc1nc2ccccc2c(=O)n1Cc1ccc(F)cc1	0%	/	/
